We go through 35 molecules from PubChem BioAssay AID602143 (Vanderbilt Specialized Chemistry Center, 2011).

The structures appear in SMILES notation. Values without a mark were called inactive. The source made the active and inactive calls. Rule as the data show it: active = remaining activity below about 50%; inactive = the rest.

In the assay the target is Phospholipase D2 (Homo sapiens) (UniProt O14939). Kind of assay: PLD2 inhibitors in cells, cell-based, HEK293, single concentration (AID 602143).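 Also: tested at 200 nM.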 The following applies: HEK293 cellular PLD2 activity, percent of control; hits give low values.
Sequence of Phospholipase D2 (Homo sapiens) (O14939 whole entry, looked up): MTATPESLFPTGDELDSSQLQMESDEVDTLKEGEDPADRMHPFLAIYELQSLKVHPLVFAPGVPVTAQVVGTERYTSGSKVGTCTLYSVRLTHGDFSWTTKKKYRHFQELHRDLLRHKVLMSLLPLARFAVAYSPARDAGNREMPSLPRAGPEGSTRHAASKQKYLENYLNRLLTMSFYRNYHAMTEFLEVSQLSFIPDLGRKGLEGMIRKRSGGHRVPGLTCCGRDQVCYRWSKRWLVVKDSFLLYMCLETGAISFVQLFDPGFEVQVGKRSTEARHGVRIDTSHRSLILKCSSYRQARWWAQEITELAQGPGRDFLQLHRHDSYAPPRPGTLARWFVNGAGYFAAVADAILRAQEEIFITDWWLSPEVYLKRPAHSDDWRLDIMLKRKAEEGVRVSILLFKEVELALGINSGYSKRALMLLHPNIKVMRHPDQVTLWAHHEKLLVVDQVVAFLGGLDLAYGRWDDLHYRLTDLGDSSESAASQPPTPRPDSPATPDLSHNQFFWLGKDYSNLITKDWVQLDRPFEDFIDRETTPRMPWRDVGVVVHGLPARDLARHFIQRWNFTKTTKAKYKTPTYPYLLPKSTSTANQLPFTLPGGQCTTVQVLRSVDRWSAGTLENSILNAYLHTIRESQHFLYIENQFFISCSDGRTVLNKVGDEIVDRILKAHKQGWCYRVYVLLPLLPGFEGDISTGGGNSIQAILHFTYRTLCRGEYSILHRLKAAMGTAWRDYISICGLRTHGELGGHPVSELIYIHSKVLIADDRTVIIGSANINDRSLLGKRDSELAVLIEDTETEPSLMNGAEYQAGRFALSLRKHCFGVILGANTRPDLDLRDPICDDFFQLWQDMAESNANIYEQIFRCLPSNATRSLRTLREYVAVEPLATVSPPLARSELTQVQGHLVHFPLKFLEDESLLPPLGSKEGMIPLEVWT
Sequence of Phospholipase D2 (Homo sapiens) (O14939 whole entry, looked up): as above
Consider `O=C(NCCN1CCC2(CC1)C(=O)NCN2c1ccccc1)C1C[C@H]1c1ccccc1` (stereo not given in full), for which the remaining activity was 98.4%.

Regarding `O=C(NCCCN1CCC2(CC1)C(=O)NCN2c1ccccc1)c1ccc2ccccc2c1`, the remaining activity is 98%.

For the molecule `O=C(NCCN1CCC2(CC1)C(=O)NCN2c1ccccc1)C1(c2ccccc2)CCC1`, the remaining activity is 87.6%.

With `O=C(Cc1ccccc1Br)NCCN1CCC2(CC1)C(=O)NCN2c1cccc(F)c1`, the remaining activity is 117%.

Take `O=C(c1c(F)cccc1F)N(CCN1CCC2(CC1)C(=O)NCN2c1cccc(F)c1)C(=O)c1c(F)cccc1F`: the remaining activity is 88.1%.

In the case of `O=C(NCCN1CCC2(CC1)C(=O)NCN2c1ccccc1)c1ccc2c(c1)C(=O)OC2=O`, the remaining activity is 93.5%.

For `O=C(c1cnc2ccccc2c1)N1CC(N2CCC(n3c(=O)[nH]c4ccccc43)CC2)C1`, the remaining activity was 77.3%.

Turning to `O=C(NCCN1CCC2(CC1)C(=O)NCN2c1ccc(Br)cc1)c1ccc(F)cc1`, the remaining activity is 73.2%.

In the case of `O=C(NCCCCCCN1CCC2(CC1)C(=O)NCN2c1ccccc1)c1ccc2ccccc2c1`, the remaining activity is 133%.

With `O=C(NCCN1CCC2(CC1)C(=O)NCN2c1ccccc1)c1cnc2ccccc2c1`, the remaining activity was 56.6%.

On to `O=C(c1ccc(F)c(F)c1)N(CCN1CCC2(CC1)C(=O)NCN2c1cccc(F)c1)C(=O)c1ccc(F)c(F)c1`, for which the remaining activity was 106%.

`Cc1cccc(C(=O)N[C@@H](C)CN2CCC3(CC2)C(=O)NCN3c2ccccc2)c1`: the remaining activity is 83.2%.

Regarding `O=C(COCc1ccccc1)NCCN1CCC2(CC1)C(=O)NCN2c1cccc(F)c1`, the remaining activity was 86.7%.

`C[C@@H](CN1CCC2(CC1)C(=O)NCN2c1ccc(F)c(F)c1)NC(=O)c1cc2ccccc2[nH]1`: the remaining activity is 0% (active).

As for `O=C(NCCN1CCC2(CC1)C(=O)NCN2c1cccc(Br)c1)c1ccc2ccccc2c1`, the remaining activity is 47.8% (active).

Consider `Cc1ccc(C(=O)NCCN2CCC3(CC2)C(=O)NCN3c2ccccc2)c(O)c1`, for which the remaining activity was 85%.

Regarding `CC(C)[C@@H](CN1CCC2(CC1)C(=O)NCN2c1ccccc1)NC(=O)c1cc2ccccc2[nH]1`, the remaining activity is 25.8% (active).

In the case of `O=C(NCCN1CCC2(CC1)C(=O)NCN2c1ccc(Cl)cc1)c1ccc(Cl)cc1`, the remaining activity is 49% (active).

For `O=C(NCCCCCCN1CCC2(CC1)C(=O)NCN2c1ccccc1)c1cnc2ccccc2c1`, the remaining activity is 127%.

On to `O=C(NCCN1CCC2(CC1)C(=O)NCN2c1ccc(Cl)cc1)c1ccc2ccccc2c1`, for which the remaining activity was 54.4%.

As for `Nc1ccc(C(=O)NCCN2CCC3(CC2)C(=O)NCN3c2ccccc2)cc1OC(F)(F)F`, the remaining activity is 97.3%.

On to `O=C(NCCN1CCC2(CC1)C(=O)NCN2c1ccc(Cl)cc1)c1ccc(F)cc1`, for which the remaining activity is 58.4%.

On to `O=C(NCCN1CCC2(CC1)C(=O)NCN2c1ccc(Cl)cc1)c1cc2cc(F)ccc2[nH]1`, for which the remaining activity is 57%.

Consider `O=C(C1CC1c1ccccc1)N1CC(N2CCC3(CC2)C(=O)NCN3c2ccccc2)C1` (stereo not given), for which the remaining activity was 82.9%.

As for `Cc1ccccc1C(=O)N(CCN1CCC2(CC1)C(=O)NCN2c1cccc(F)c1)C(=O)c1ccccc1C`, the remaining activity is 106%.

In the case of `O=C(NCCN1CCC2(CC1)C(=O)NCN2c1cccc(F)c1)c1ccc(OC(F)(F)F)cc1`, the remaining activity was 78%.

With `O=C(NCCN1CCC2(CC1)C(=O)NCN2c1cccc(F)c1)C12CC3CC(CC(C3)C1)C2`, the remaining activity was 87.1%.

For the molecule `O=C(CN1CCC2(CC1)C(=O)NCN2c1ccccc1)c1ccccc1`, the remaining activity was 106%.

On to `O=C(NCCN1CCC2(CC1)C(=O)NCN2c1ccccc1)c1cc(=O)c2cc(Br)ccc2o1`, for which the remaining activity is 122%.

Regarding `O=C(c1ccc2ccccc2c1)N1CC(N2CCC(n3c(=O)[nH]c4ccccc43)CC2)C1`, the remaining activity is 64.3%.

Turning to `O=C(NCCN1CCC2(CC1)C(=O)NCN2c1ccc(Br)cc1)c1cc2cc(F)ccc2[nH]1`, the remaining activity is 23.7% (active).

Take `O=C(NCCN1CCC2(CC1)C(=O)NCN2c1cccc(F)c1)C1CCCCC1`: the remaining activity is 91%.

Regarding `C[C@@H](CN1CCC2(CC1)C(=O)N(Cc1ccccc1)c1ccccc12)NC(=O)c1ccc2ccccc2c1`, the remaining activity was 71.6%.

On to `C[C@@H](CN1CCC2(CC1)C(=O)NCN2c1ccc(F)c(F)c1)NC(=O)c1ccc(F)cc1`, for which the remaining activity is 23.6% (active).

For `O=C(NCCN1CCC2(CC1)C(=O)NCN2c1ccccc1)c1cc(-c2ccccc2)no1`, the remaining activity is 88.3%.
